This is part of a sample that, as a whole, favours compounds with a hit. Of some 83,000 tested, about 20% had one in any assay.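 The test compound was applied at a single concentration to cells in 96-well plates for 48 hours, and percent growth was recorded.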 Calls of active or inactive are those of the source. The calls were made as follows: active = growth percent below 10; inactive = the rest.

The assay deals with HL-60(TB) leukemia. In words: NCI-60 one-dose screen, 48 h (100 = growth as untreated, 0 = no growth, -100 = all killed). Conditions: 10 µM unless noted.
`C#CCn1c(-c2cc(OC)c(OC)cc2Br)nc(-c2ccccc2)c1-c1ccccc1`: the growth is 24.5% (inactive).

Take `N#C/C(C(=O)c1ccccc1)=C1/C(=O)Nc2ccc(F)cc21`: the growth was 130% (inactive).

Take `Brc1ccsc1Br`: the growth is 102% (inactive).

On to `O=C1C(=O)/C(=C/c2ccccc2)CCCCCC/C1=C/c1ccccc1`, for which the growth is 46.6% (inactive).

For `COc1cc(OC)c2sc(-c3ccc(-n4cncc4-c4ccc(OC)c(N)c4)cc3)nc2c1`, the growth was 58.4% (inactive).

As to `C=CC(=O)Nc1cc(Nc2nccc(-c3cn(C)c4ccccc34)n2)c(OC)cc1N(C)CCN(C)C`, the growth is -65.8% (active).

With `COc1ccc2c(c1OC)OCC(CN(C)C)C2=O` (stereo not given), the growth is 40.1% (inactive).

With `CO[C@H]1CC(O[C@@H]2/C(C)=C/C[C@@H]3C[C@@H](C[C@]4(C=C[C@H](C)[C@@H](C5CCCCC5)O4)O3)OC(=O)[C@@H]3C=C(C)[C@@H](O)[C@H]4OC/C(=C\C=C\[C@@H]2C)[C@]43O)O[C@@H](C)C1O[C@H]1C[C@H](OC)[C@@H](O)[C@H](C)O1` (stereo not given in full), the growth is -50.5% (active).

Take `COP(=O)(OC)C(c1ccccc1)(c1ccccc1)c1ccccc1`: the growth was 45.3% (inactive).

With `COc1cccc(/C=C\C(=O)c2ccccc2)c1`, the growth is 43.9% (inactive).

Consider `c1ccc(C2=Nc3ccccc3SC2)cc1`, for which the growth is 107% (inactive).

As to `O=C(COc1cccc(/C=C2\CSc3ccccc3C2=O)c1)c1ccc(Cl)cc1`, the growth was -48% (active).

On to `CCCCCCC(C)c1ccccc1O` (stereo not given) (tested in a mixture with another compound), for which the growth was 113% (inactive).

With `COc1cc(C2CC(c3c(C)[n+]([O-])c4ccccc4[n+]3[O-])=NN2)cc(OC)c1OC` (stereo not given), the growth was 97.8% (inactive).

In the case of `CCCCCc1cc[n+](CC(=O)c2ccc([N+](=O)[O-])cc2)cc1`, the growth is 102% (inactive).

As to `Cc1cc(N2CCN(C)CC2)nc(N(CCNc2ccnc3cc(Cl)ccc23)Cc2ccco2)n1`, the growth was 8.29% (active).

As for `C=CC(=O)NCc1cccc(Nc2ncc(Br)c(NCCCNC(=O)C3CCC3)n2)c1`, the growth was -50% (active).

As to `CCOc1cccc(/C=N\Nc2nc(=O)cc(C(=O)OC)s2)c1O`, the growth is 72.8% (inactive).

In the case of `COc1cc([C@@H]2NC(=O)NC(C)=C2C(=O)Nc2nc(-c3ccc(Cl)cc3)cs2)ccc1O`, the growth was 100% (inactive).

For the compound `Cc1ncc(-c2ccnc(Nc3ccc(S(C)(=O)=O)cc3)n2)n1C(C)C`, the growth was -43.2% (active).

Take `O=C(O)CN1C(=O)C=CC1=O`: the growth is 96.9% (inactive).

Regarding `COc1ccc(C(=O)c2cc3c(N)c(C(=O)Nc4cccc5ccccc45)sc3nc2C)cc1`, the growth is -49% (active).

Take `CCOC(=O)c1c2c(c(C)n1Cc1ccc(OC)cc1)-c1oncc1CC2`: the growth was 91.9% (inactive).

With `CCc1ccc(-c2nc(SCC(=O)NC3CCCCC3)n[nH]2)cc1`, the growth was 56.3% (inactive).

Consider `CN(C)C=Nc1cc(Cl)ccc1Cl`, for which the growth was 102% (inactive).

On to `C#Cc1cccc(Nc2nc3cc([N+](=O)[O-])ccc3nc2Nc2ccc(O)cc2)c1`, for which the growth is 4.42% (active).

`COc1ccc(C2=NN(C(C)=O)C(c3ccc(Oc4ccnc5cc(Cl)ccc45)c(OC)c3)C2)cc1` (stereo not given): the growth is 78.4% (inactive).

For the compound `C#Cc1ccc(-n2c(/C=C/c3cc(OC)cc(OC)c3)nc3ncccc3c2=O)cc1`, the growth was 68.1% (inactive).

In the case of `COc1cc(C(=O)c2cnc(-c3c[nH]c4cccc(C)c34)[nH]2)cc(OC)c1OC`, the growth was -14.9% (active).

Regarding `C/C(=N/NC(=O)c1sc(=S)n(C)c1N)c1cc2cc(Cl)ccc2o1`, the growth is 113% (inactive).

`O=NC1CC=CCC1c1ccccc1` (stereo not given): the growth was 92.6% (inactive).

On to `COc1ccc(/C=C\c2cc(OC)c(OC)c(OC)c2)cc1OC(=O)c1cccc(Cn2cc(CCOC(=O)c3cccc(Cn4nnc5c4C(=O)c4ccccc4C5=O)c3)nn2)c1`, for which the growth is -21.9% (active).

`O=C(/C=C/c1cccc(Cl)c1)c1ccc(O)c(CN2CCN(c3cc4c(cc3F)c(=O)c(C(=O)O)cn4C3CC3)CC2)c1`: the growth is 27.3% (inactive).

Regarding `CCCCCCCCCCCCC1C/C=C\CCCC(=O)O1` (stereo not given), the growth was 88.4% (inactive).

Turning to `CCCCCCCCCCCC[N+](C)(C)Cc1ccccc1`, the growth was -52.6% (active).

For `COc1nc(=O)n(C2C=CC(=O)O2)cc1F` (stereo not given), the growth was 1.27% (active).

`Cc1ccc(S(=O)(=O)Oc2cc(OS(=O)(=O)c3ccc(C)cc3)cc(OS(=O)(=O)c3ccc(C)cc3)c2)cc1`: the growth was 107% (inactive).

Turning to `Cn1ccnc1C(=O)/C=C/c1ccc(C(=O)Nc2ccccc2F)cc1`, the growth was 5.22% (active).

With `CC[C@@H]1C(=O)N(C)c2cnc(Nc3ccc(C(=O)NC4CCN(C)CC4)cc3OC)nc2N1C1CCCC1`, the growth is -42.1% (active).

Take `Cc1ccccc1NC(=O)N/C(N)=N/c1nc2ccccc2s1`: the growth is -23.2% (active).
